Source: PubChem
IL-2 act – activators of IL-2. AID 652025. actives 0.065% (n = 360,000). activation, % (series mostly up to about 46 µM). IL-2 activation reporter assay, cell-based qHTS; stimulated with anti-CD3/CD4/CD28 beads; in transgenic mouse T cells; in the data active means activation above about 50%; inconclusive means mostly about 30% to 49%; further: 0% is about no effect
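EGFP and DsRed fluorescence is measured by plate cytometry in unstimulated transgenic mouse T cells exposed to compound for 60 minutes, then stimulated 18 hours at 37 degrees C with anti-CD3/anti-CD4 beads plus anti-CD28.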
a7 integrin act – integrin-mediated muscular dystrophy alleviation activation. alpha7betagal myoblasts, beta-gal FDG fluorescence, 48 h. Potency, µM (top dose mostly 38.3 µM), without a hit: top-dose activation, hits mostly activators. actives 0.064% (n = 350,000). AID 624291;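 further: potency means the concentration at half of the fitted maximal effect; 100% = response of the positive control SU9516; nearly all actives have a fitted effect of over 60% in size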
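Alpha7betagal+/- myoblasts (passage 13) were plated 16-24 hr, then exposed to compounds (1:260 dilution of DMSO stock) for 48 hours at 37C. After MPER lysis, β-galactosidase reporter activity was read as FDG fluorescence (ex 480/em 540) after 30 minutes.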
N370S GC – inhibits or activates N370S mutant glucocerebrosidase; P04062; N370S GC spleen homogenate, 4MU-glucoside fluorescence; Potency, µM (top dose mostly 59.4 µM), inactives show top-dose activity change, negative = inhibition, usual class: inhibitors; actives 0.092% (n = 330,000);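 further: potency means the concentration at half of the fitted maximal effect; 0% = full enzyme activity and -100% = no enzyme basal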
BRCA1 expr up – BRCA1 expression activation; Potency, µM (highest dose often 46.1 µM), inactives show at the top dose activation, usual class: activators; MCF7-BRCA1-FFLuc reporter, luminescence, 48 h; response scale: scaled: vehicle 0%, 10 µM genistein 100%; actives 1.1% (n = 380,000); further: potency means the concentration at half of the fitted maximal effect; nearly all actives have a fitted effect of over 80% in size
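Compounds are tested at multiple concentrations on MCF7 BRCA1-luciferase reporter cells seeded at 2000 per well; after 48 h, a single luminescence end-point is taken and curves fitted to the normalized data.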
Chronic BCR inh – blocks chronic active B-cell receptor signaling | actives 0.05% (n = 340,000) | AID 493014 | Potency, µM (highest dose often 46.1 µM), for inactives: at the top dose activity change, negative = inhibition, actives largely listed as inhibitors | ABC-DLBCL IkBa-CBG/CBR reporter, luminescence ratio, 4 h; active means well fitted inhibition curve with a large enough effect in the signal ratio, with a control signal flat, not every such curve was filed as active; inconclusive means small, poorly fitted or top-dose-only effect, or effect the other way, or a change in a side signal; the % refers to the signal ratio;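 further: potency means the concentration at half of the fitted maximal effect; plate controls were basal doxycycline-induced cells for no effect and cells given 10 µM MG132 for full effect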
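Doxycycline induced both beetle luciferases in TMD8 lymphoma cells; IKK-driven degradation limits the IkappaBalpha-fused green signal, while red luminescence normalises for cell number and nonspecific effects. Compounds tested up to 46 uM, 4 hrs.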
Nrf2 ARE act – Nrf2 pathway activation | AREc32 ARE-luciferase reporter (MCF7-derived line), luminescence, 24 h | Potency, µM (highest dose often 46.1 µM), for inactives: at the highest dose activation, hits mostly activators | actives 0.31% (n = 410,000); further: potency means the concentration at half of the fitted maximal effect; % of control where 0% means no effect; nearly all actives have a fitted effect of over 65% in size
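Luciferase luminescence (Steady-Glo, 30 min at room temperature) served as the read-out of ARE activation in AREc32 cells treated with compounds for 24 hr at 37 deg C.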
* hit, by the source's call; ? = inconclusive; · = no result shown; [ ] = dose if it differs, or a comment. This is a sample that favours compounds with a hit; in the whole collection about 1.4% have one here. Unless noted, the call rests on the fitted dose curve; in most records, active means well fitted curve in the direction sought with a large enough effect; inconclusive means small, poorly fitted or top-dose-only effect, or another doubt; inactive means no such curve, though single readings can be large; an effect the other way counts as inactive or inconclusive.

SMILES | IL-2 act | a7 integrin act | N370S GC | BRCA1 expr up | Chronic BCR inh | Nrf2 ARE act
O=C(NC(=S)Nc1cccnc1Cl)c1ccco1 | 0 | -6% | -3% | 10µM* | ? | 13µM*
CC(C)c1cc(C(=O)Nc2ccc3c(c2)OCO3)no1 | -4 | 11% | 3% | 50% | ? | -1%
O=C(Cc1ccc(Cl)cc1)Nc1ccc(Br)cn1 | -1 | ? | 5% | 13µM* | 5% | 0%
CCOc1ccc(CNC(=O)Cn2c(=O)c3cccn3c3cccnc32)cc1 | · | · | · | · | · | 5%
N#Cc1c(C(F)(F)F)cc(-c2ccccc2)nc1SCCN1CCOCC1 | 0 | -49% | -18% | -78% | 0% | 12%
CCc1ccc(-c2nc(CS(=O)CC(=O)NCCc3ccc(Cl)cc3)c(C)o2)cc1 (centres undefined) | · | · | · | · | ? | 1%
O=S(=O)(c1ccc(Cl)cc1)N1CCN(c2nc(-c3ccccc3)nc3ccccc23)CC1 | · | · | · | 10% | · | ·
C/C(=N\NC(=O)c1ccc2c(c1)OCO2)c1ccc2c(c1)OCO2 | -3 | 0% | -3% | 7.9µM* | ? | 2%
CN1c2ccc(Cl)cc2-c2nc(SCC(=O)NCc3ccc(F)cc3)ncc2S1(=O)=O | · | · | · | · | · | 0%
O=C(CSCc1cc(=O)c2cc(F)ccc2[nH]1)Nc1ccccc1Cl | · | · | · | · | · | 1%
CC[n+]1ccnc2ccccc21 | · | · | · | -11% | · | ·
CCOc1ccc2oc(C(=O)OCC(=O)NC(=O)NC)c(C)c2c1 | 0 | 7.1µM* | -3% | 0% | 0% | 0%
CCOc1ccc2nc(NC(=S)N(C)C)sc2c1 | -4 | -10% | -1% | ? | ? | 0%
CC1Sc2ccc(S(=O)(=O)CCC(=O)Nc3ccc(C(C)C)cc3)cc2NC1=O (centres undefined) | -3 | 3% | 6.3µM* | -16% | 10% | 0%
CCC(=O)Nc1ccc2nc(C3CC3)n(Cc3ccccc3)c(=O)c2c1 | 1 | -6% | -1% | 4µM* | -10% | 0%
CCCCOC(=O)Cn1nnc2sc(-c3ccccc3)cc2c1=O | · | · | · | · | · | 10%
CC1(C)CCC(NC(=O)[C@@H](N)CCC(=O)O)CC1 | · | · | 2% | · | · | ·
O=C1c2cccc3cccc(c23)C(=O)N1CCCN(C(=O)c1cccs1)c1cccc(F)c1 | 0 | 0% | -10% | -53% | -13% | 3.2µM*
COc1cccc(CNC(=O)COC(=O)CCc2cc(OC)c(OC)c(OC)c2)c1 | -2 | ? | · | 25% | -14% | 0%
Cc1cccc(C)c1OCC(=O)N/N=C/C=C/c1ccco1 | 0 | 0% | -2% | -45% | ? | 1.6µM*
O=C(Nc1ccc2c(c1)OCCO2)Nc1ccc2c(c1)OCO2 | -1 | -5% | -5% | 1% | -4% | -1%
Nc1cccc[n+]1C(c1ccnc2ccccc12)[n+]1ccccc1N | · | · | · | -3% | · | ·
Cc1ccc(S(=O)(=O)N2CCN(c3nc(-c4cncn4C)nc4ccccc34)CC2)cc1 | · | · | · | -32% | · | ·
O=C(C[n+]1csc2ccccc21)c1ccc(I)cc1 | · | · | · | -20% | · | ·
CCOc1ccc2oc(C(=O)OCC(=O)NC(=O)NC3CCCC3)c(C)c2c1 | 0 | 11% | 7% | 58% | -2% | 1%
SMILES | IL-2 act | a7 integrin act | N370S GC | BRCA1 expr up | Chronic BCR inh | Nrf2 ARE act
CSc1nnc(-c2ccco2)c(-c2ccco2)n1 | 0 | -19% | 1% | -35% | 2% | 7.9µM*
O=C(COc1ccc(Cl)cc1Cl)c1ccc[nH]1 | -3 | -17% | -6% | 10µM* | ? | 0%
CCc1ccc2nc(N3CCN(C(=O)C(C)(C)C)CC3)sc2c1 | 1 | 0% | -3% | 13µM* | ? | 0%
COc1ccccc1N1CCN(/N=C/c2ccc([N+](=O)[O-])cc2)CC1 | 0 | -26% | 6% | 5µM* | ? | 2%
CC(=NNC(=O)c1cccs1)c1ccc2c(c1)OCCO2 | -1 | 12% | · | ? | ? | 7%
O=C(Nc1ccccn1)C1COc2ccccc2O1 (centres undefined) | 1 | 27% | 5% | -20% | ? | 9%
COc1ccc(Br)cc1CNC(=O)CCSCc1ccc(Cl)cc1 | · | · | · | · | ? | 10%
OCCCCC#Cc1c(-c2ccsc2)sc2ccccc12 | 0 | -25% | 3% | -17% | 16% | ?
CC(=O)c1ccc(S(=O)(=O)Nc2ccccc2C(=O)NC2CC2)cc1 | -3 | -19% | · | -4% | 0% | -1%
COc1cccc(NC(=S)N(CCCN2CCOCC2)Cc2cn(C)c3ccccc23)c1 | -5 | 1% | 2.8µM* | -78% | -17% | 5%
Clc1ccc(-n2ncc3c(N4CCCCCC4)ncnc32)cc1 | 0 | 17% | 12% | -25% | ? | -4%
CCC(C)c1ccc(NC(=O)N2CCOCC2)cc1 (centres undefined) | 0 | -11% | -3% | 10µM* | -17% | 4%
O=C(Nc1ccc2c(c1)OCO2)c1ccc(=O)[nH]n1 | -1 | 1% | -16% | 11µM* | -11% | 0%
Cc1ccc(C(=O)CN2C(=O)NC3(CCCCCC3)C2=O)c(C)c1 | -3 | -9% | 2% | 6.3µM* | ? | 0%
CCOc1ccccc1-c1noc(CSc2nnc(-c3ccccc3)n2-c2ccc(OC)cc2)n1 | · | · | · | · | · | 0%
CCC/C(O)=C1\C(=O)CC(C)(C)CC1=Nc1cccc([N+](=O)[O-])c1 | 1 | -24% | 2% | -25% | 8% | 3%
Cc1cc(-c2ccccc2)n(-c2cc(N/N=C/c3ccccc3O)ncn2)n1 | -4 | 8% | 3% | -87% | 15µM* | -1%
Cc1nc(-c2ccc(NC(=O)CC(C)C)cc2)cs1 | -2 | 13% | -15% | 2.2µM* | ? | 0%
N#C/C(=C\c1ccc(N2CCOCC2)o1)c1ccccc1 | -2 | -53% | ? | -7% | 5% | 14µM*
COc1ccccc1N1C(=O)C(Cl)=C(Nc2ccccc2O)C1=O | -2 | -10% | -18% | -17% | ? | 13µM*
O=C(Nc1nc2ccccc2s1)c1ccc([N+](=O)[O-])o1 | 1 | -4% | -2% | -47% | ? | 3.5µM*
O=C(COC(=O)COc1ccc(Cl)cc1)NC1CCCCCC1 | 0 | 20% | -3% | -3% | 2% | 0%
O=C(Cc1cccc2c(=O)cc(-c3ccccc3)oc12)OCCN1CCOCC1 | 0 | · | · | 19% | · | -1%
CCOc1ccc(N=C2NC(=O)S/C2=C\c2ccc(N(C)C)cc2)cc1 | 9 | -38% | 3% | 3.2µM* | ? | 0%
O=C(Nc1ccc2ccccc2n1)c1ccccc1Cl | 0 | 12% | 1% | 85% | ? | ?
O=C(Nc1ccc(NC(=O)c2cc3ccccc3o2)cc1)c1ccccc1 | · | · | · | · | · | 5%
